Results filed as inconclusive are left out. The source made the active and inactive calls. Unless noted, calls follow the shape of the dose curve; as a rule, active = well fitted curve in the direction sought with a large enough effect; inconclusive = small, poorly fitted or top-dose-only effect, or another doubt; inactive = no such curve, though single readings can be large; an effect the other way counts as inactive or inconclusive.

Assay [1] concerns the target Thioredoxin reductase 1, cytoplasmic (Rattus norvegicus) (UniProt O89049). Briefly: qHTS Assay for Substrates of Mammalian Selenoprotein Thioredoxin Reductase 1 (TrxR1) (AID 488772).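 Also: a drop in NADPH fluorescence below the no-compound background marks a TrxR1 substrate.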 Also: potency is read from the fitted curve at half-maximal effect. The essentials: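 In this dual-purpose format, potential substrates are identified from the first fluorescence read after selenite addition, not from the 8-minute delta. Rat enzyme is preincubated with NADPH and then with compound at ~22 deg C.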

Assay [2] shares this target. Briefly: qHTS Assay for Inhibitors of Mammalian Selenoprotein Thioredoxin Reductase 1 (TrxR1) (AID 488773). Also: nearly all actives have a fitted effect of over 40% in size. Also: potency is read from the fitted curve at half-maximal effect. To be noted: Potency: inhibition. The method in brief: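 Inhibition is scored from the loss of NADPH fluorescence between first and last reads of an 8-min kinetic run. Selenite (400 uM) was the substrate, added after 15 min compound preincubation at room temperature.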
For orientation: qHTS replaces the single test concentration by a dilution series.

The target in assay [3] is Flap endonuclease 1 (Homo sapiens) (UniProt P39748). In words: qHTS Validation Assay for the Inhibitors of Human Flap endonuclease 1 (FEN1) (AID 488816). Also: % is scaled to controls: 0 for no effect and ±100 for the full control effect. The method in brief: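 qHTS format: compounds and 10 nM FEN1 incubated 15 min at room temperature before adding 50 nM substrate. Cleavage followed by reads at 0 and 15 min; normalized data fitted to a four-parameter Hill curve.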
Flap endonuclease 1 (Homo sapiens), sequence (P39748 whole entry, looked up): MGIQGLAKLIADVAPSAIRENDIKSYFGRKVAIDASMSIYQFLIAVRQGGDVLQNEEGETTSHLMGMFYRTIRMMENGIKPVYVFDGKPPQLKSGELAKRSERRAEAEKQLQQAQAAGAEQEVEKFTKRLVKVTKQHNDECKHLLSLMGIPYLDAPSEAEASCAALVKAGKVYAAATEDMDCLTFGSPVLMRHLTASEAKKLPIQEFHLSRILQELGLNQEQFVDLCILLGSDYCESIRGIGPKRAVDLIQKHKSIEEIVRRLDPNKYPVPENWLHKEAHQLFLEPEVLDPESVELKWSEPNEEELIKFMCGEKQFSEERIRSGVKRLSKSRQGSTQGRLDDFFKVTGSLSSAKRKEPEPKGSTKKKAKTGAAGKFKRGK

Assay [4] concerns the target M-phase phosphoprotein 8 (Homo sapiens) (UniProt Q99549). Briefly: qHTS Validation Assay for Inhibitors for MPP8 Chromodomain Interactions with Methylated Histone Tails (AID 488949).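 Also: 50 nM MPP8 with 50 nM peptide preformed then compounds added for 30 min; AlphaScreen signal from MPP8 chromodomain bound to biotinylated H3K9me3 peptide; top concentration of the series differs between compounds; % is scaled to controls: 0 for no effect and ±100 for the full control effect; nearly all actives have a fitted effect of over 55% in size.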 The essentials:
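50 nM MPP8 + 50 nM b-H3K9me3 peptide, PBS pH 7.4/0.01% Tween-20, 30 min RT; + cpd 30 min RT; + AlphaScreen donor/Ni-chelate acceptor beads 10 ug/mL final, 30 min dark; luminescence read.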

Assay [5] concerns the target D(1A) dopamine receptor (Homo sapiens) (UniProt P21728). Briefly: HTS Assay for Allosteric Agonists of the Human D1 Dopamine Receptor: Primary Screen for Agonists (AID 488981). Also: 0% is about no effect. The method in brief: (§1)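 Calcium flux in an inducible, force-coupled HEK293 Trex D1 line (overnight at 30 C): agonist mode is the 180 s kinetic read after compound; potentiator mode is the following 180 s read after dopamine at EC20.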

For assay [6] the target is unchanged. In words: HTS Assay for Allosteric Agonists of the Human D1 Dopamine Receptor: Primary Screen for Potentiators (AID 488982). Also: 0% is about no effect. The method in brief:
as §1

Assay [7] shares this target. Briefly: HTS Assay for Allosteric Agonists of the Human D1 Dopamine Receptor: Primary Screen for Antagonists (AID 488983).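 Also: calcium flux response to an EC80 dopamine challenge measured with no-wash dye; nearly all actives have a fitted effect of over 65% in size.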 Also: potency is read from the fitted curve at half-maximal effect. The essentials:
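In this primary screen, compounds are applied to calcium-dye-loaded HEK293 T-REx cells with force-coupled D1 expression induced overnight at 30 C. An EC80 of dopamine follows the 180 s compound phase, and calcium is monitored for a further 180 s.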

A short description of assay [8]: Validation screen for small molecules that induce genotoxicity in human embryonic kidney (HEK293T) cells expressing luciferase-tagged ELG1 (AID 493106). Also: potency is read from the fitted curve at half-maximal effect. The essentials: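 In this validation screen, increased ELG1-luciferase signal flags compounds causing genetic stress. HEK293T reporter cells are treated 16 hr (37 °C, 5% CO2), developed with ONE-Glo for 30 min at room temperature, and imaged on a CCD-based reader.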

For assay [9], the target named is ATPase family AAA domain-containing protein 5 (Homo sapiens) (UniProt Q96QE3). Briefly: Validation screen for small molecules that inhibit ELG1-dependent DNA repair in human embryonic kidney (HEK293T) cells expressing luciferase-tagged ELG1 (AID 493107). Also: nearly all actives have a fitted effect of over 70% in size. Also: potency is read from the fitted curve at half-maximal effect. The method in brief: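 Compounds reducing 5-fluorouridine-driven ELG1-luciferase signal in HEK293T cells were scored; exposure lasted 16 hr at 37 °C with luminescence detected via ONE-Glo.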
ATPase family AAA domain-containing protein 5 (Homo sapiens), sequence (Q96QE3 whole entry, looked up, the tested form may be a part): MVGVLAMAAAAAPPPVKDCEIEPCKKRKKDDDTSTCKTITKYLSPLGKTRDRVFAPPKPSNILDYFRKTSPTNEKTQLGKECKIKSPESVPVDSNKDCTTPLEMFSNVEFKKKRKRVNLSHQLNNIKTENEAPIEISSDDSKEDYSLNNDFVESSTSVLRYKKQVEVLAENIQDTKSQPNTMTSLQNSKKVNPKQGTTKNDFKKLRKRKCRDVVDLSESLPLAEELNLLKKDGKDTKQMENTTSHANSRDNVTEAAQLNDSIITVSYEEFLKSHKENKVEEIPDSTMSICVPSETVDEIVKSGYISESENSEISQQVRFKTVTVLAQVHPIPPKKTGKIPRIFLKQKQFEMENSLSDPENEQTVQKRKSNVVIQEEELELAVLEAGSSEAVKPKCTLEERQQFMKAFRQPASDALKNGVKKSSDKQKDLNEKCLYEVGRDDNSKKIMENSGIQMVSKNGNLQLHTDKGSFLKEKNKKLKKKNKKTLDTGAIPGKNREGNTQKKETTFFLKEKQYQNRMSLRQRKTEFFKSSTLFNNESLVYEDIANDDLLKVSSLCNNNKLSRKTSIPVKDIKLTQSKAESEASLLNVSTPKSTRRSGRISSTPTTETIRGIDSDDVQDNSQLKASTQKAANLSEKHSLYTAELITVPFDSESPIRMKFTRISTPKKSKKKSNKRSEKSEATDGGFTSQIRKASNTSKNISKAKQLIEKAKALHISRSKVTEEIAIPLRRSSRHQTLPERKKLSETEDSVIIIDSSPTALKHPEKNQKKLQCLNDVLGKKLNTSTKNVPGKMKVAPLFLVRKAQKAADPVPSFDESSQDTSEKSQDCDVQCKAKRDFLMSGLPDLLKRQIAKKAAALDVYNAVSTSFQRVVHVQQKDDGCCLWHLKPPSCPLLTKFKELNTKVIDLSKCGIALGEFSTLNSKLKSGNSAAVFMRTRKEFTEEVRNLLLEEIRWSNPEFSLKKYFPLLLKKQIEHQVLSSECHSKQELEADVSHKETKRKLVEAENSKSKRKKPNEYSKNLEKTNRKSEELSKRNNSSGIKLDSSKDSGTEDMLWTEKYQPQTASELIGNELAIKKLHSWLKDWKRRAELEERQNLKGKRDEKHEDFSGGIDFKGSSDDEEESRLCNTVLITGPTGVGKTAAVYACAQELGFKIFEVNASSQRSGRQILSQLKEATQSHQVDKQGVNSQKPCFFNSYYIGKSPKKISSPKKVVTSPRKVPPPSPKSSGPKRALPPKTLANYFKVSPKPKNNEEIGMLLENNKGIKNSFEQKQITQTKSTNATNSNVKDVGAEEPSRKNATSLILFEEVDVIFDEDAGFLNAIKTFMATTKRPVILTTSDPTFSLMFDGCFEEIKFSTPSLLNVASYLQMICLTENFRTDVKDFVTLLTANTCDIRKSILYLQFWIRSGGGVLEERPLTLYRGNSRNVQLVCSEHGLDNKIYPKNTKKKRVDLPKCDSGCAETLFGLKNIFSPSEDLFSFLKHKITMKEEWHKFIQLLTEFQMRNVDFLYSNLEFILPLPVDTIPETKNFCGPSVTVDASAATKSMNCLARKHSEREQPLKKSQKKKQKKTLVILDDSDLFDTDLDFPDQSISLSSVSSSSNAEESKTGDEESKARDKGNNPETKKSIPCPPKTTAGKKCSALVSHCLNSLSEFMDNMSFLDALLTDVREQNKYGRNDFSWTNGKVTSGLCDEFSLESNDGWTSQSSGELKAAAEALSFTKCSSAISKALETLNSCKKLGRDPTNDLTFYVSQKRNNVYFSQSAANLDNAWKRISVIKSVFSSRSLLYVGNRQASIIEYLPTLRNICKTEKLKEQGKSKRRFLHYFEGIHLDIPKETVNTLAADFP

The target in assay [10] is Chromobox protein homolog 1 (Homo sapiens) (UniProt P83916). Briefly: qHTS Validation Assay for Inhibitors of HP1-beta Chromodomain Interactions with Methylated Histone Tails (AID 488953). Also: nearly all actives have a fitted effect of over 50% in size. Also: potency is read from the fitted curve at half-maximal effect. The method in brief: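 Compounds pinned into a preassembled complex of HP1-beta and trimethyl-K9 histone H3(1-18) biotin peptide (50 nM each; PBS pH 7.4, 0.01% Tween-20). After 30 min, bead-based AlphaScreen detection followed.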

Assay [11] deals with Methanococcus maripaludis chaperonin (MmCpn) (UniProt Q6LX38). In words: High-Throughput Screening for Modulators of Cytosolic Chaperonin Activity: MmCpn Primary Screen (AID 488978).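 Also: 50 nM MmCpn enzyme hydrolysing 30 µM ATP at 37 °C; 0% is about no effect.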 The essentials:
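Steps: chaperonin 50 nM final; add compound, 5 min RT; start with ATP, 30 uM final; hold 10 min at 37C; add ADP Transcreener HTRF reagent, 5 min; read ex 320, em 590 and 665 nm.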

For assay [12], the target named is Transient receptor potential cation channel subfamily V member 1 (Homo sapiens) (UniProt Q8NER1). Briefly: HTS Assay for Compounds that Act as Enhancers of the Vanilloid Receptor 1 (AID 488979). Also: 0% is about no effect. The essentials:
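Calcium influx kinetics via Fluo-8 (480/520 nm) in TRPV1-expressing cells, 2000/well cultured overnight at 35.5C. Compound-alone read 3 min (agonist phase), followed by EC20 capsaicin challenge for 2 min (enhancer phase).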

The target of assay [13] is Thyrotropin-releasing hormone receptor (Homo sapiens) (UniProt P34981). In words: qHTS for Small Molecule Agonists and Allosteric Enhancers of Human TRH Receptor: Validation Screen for Agonists (AID 493127;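 active = calcium activation more than 3 SD above the typical response in the agonist read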;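 also: intracellular calcium rise by fluo-8 fluorescence before TRH EC20 addition; 0% is about no effect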). To be noted: TRH receptor agonist cell assay; at 2 µM; stronger effect = higher value. The method in brief: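 Kinetic fluorescence assay of agonist-induced calcium release: overnight-plated TRHR cells, room-temperature fluo-8 loading, baseline then compound addition with per-second reads.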

Assay [14] can be described thus: qHTS for Inhibitors of Cell Surface uPA Generation: Validation Assay (AID 493164).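 Also: RAW 264.7 macrophage cells exposed to compound for 18 h; 0% is about no effect.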 The method in brief: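 Compounds are titrated over seven points (2.45 nM–38.3 uM final) onto pre-plated RAW 264.7 cells and incubated for 18 h. Retained intracellular ATP, measured with ATP-Lite, indicates blocked lethal factor entry.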
A short description of assay [15]: Validation screen for small molecules that induce DNA re-replication in SW480 colon adenocarcinoma cells (AID 504364). Also: 0% is about no effect. The essentials:
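Hoechst-stained SW480 nuclei, imaged at 405 nm excitation after 48 hr compound exposure, were counted for elevated DNA content as the re-replication signal.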

Assay [16] is described as follows: Nrf2 qHTS screen for inhibitors: Validation (AID 493153; active = well fitted inhibition curve with a large enough effect in the main read-out, with a control signal flat, not every such curve was filed as active). To be noted: Potency: luciferase luminescence; viability change: measured here: cytotoxicity max response. The method in brief:
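In this counterscreened reporter format, each well gives two signals: CellTiter-Fluor fluorescence for cytotoxicity and ARE-luciferase luminescence for Nrf2 function. A549 ARE_Fluc cells in 5% FBS OPTI-MEM were exposed to compound titrations for 18-24 h.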

Assay [17] deals with Thyrotropin receptor (Homo sapiens) (UniProt P16473). In words: qHTS Assay for Antagonists of the Thyroid Stimulating Hormone Receptor (AID 488980). Also: series mostly up to about 58 µM; 0% is about no effect. The essentials: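 Readout is cAMP by HTRF competition between cellular cAMP and cAMP-d2 for a cryptate-labelled antibody. Antagonism was assessed in TSHR-transfected HEK293 cells stimulated with 4 nM TSH (EC80, final) in the presence of RO 20-1724.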

For assay [18], the target named is Galactokinase (Homo sapiens) (UniProt P51570). Briefly: qHTS Validation Assay for Inhibitors of Human Galactokinase (GALK) (AID 493189). Also: potency is read from the fitted curve at half-maximal effect. The method in brief: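 5 nM GALK / 100 uM galactose / 35 uM ATP, 20 mM HEPES pH8.0, 5 mM MgCl2, 60 mM NaCl, 1 mM DTT, 0.01% BSA (final). RT 1 h; Kinase-Glo Plus luminescence.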

Methanococcus maripaludis chaperonin (MmCpn), sequence (Q6LX38 1-543): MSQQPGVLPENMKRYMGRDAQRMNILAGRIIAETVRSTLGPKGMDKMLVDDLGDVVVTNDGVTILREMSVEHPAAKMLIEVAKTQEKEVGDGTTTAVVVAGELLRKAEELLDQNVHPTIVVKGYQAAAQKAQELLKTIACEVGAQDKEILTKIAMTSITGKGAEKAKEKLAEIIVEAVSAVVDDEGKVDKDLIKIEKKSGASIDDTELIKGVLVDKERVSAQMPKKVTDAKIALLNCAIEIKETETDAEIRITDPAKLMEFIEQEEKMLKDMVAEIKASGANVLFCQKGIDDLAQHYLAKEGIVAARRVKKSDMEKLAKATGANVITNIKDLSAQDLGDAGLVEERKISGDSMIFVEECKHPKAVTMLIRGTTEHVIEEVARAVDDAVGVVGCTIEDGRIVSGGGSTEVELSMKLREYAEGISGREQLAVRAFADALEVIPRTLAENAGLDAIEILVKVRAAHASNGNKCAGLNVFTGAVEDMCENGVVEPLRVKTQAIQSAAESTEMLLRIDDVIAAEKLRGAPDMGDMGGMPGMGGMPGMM
Thioredoxin reductase 1, cytoplasmic (Rattus norvegicus), sequence (O89049 whole entry, looked up): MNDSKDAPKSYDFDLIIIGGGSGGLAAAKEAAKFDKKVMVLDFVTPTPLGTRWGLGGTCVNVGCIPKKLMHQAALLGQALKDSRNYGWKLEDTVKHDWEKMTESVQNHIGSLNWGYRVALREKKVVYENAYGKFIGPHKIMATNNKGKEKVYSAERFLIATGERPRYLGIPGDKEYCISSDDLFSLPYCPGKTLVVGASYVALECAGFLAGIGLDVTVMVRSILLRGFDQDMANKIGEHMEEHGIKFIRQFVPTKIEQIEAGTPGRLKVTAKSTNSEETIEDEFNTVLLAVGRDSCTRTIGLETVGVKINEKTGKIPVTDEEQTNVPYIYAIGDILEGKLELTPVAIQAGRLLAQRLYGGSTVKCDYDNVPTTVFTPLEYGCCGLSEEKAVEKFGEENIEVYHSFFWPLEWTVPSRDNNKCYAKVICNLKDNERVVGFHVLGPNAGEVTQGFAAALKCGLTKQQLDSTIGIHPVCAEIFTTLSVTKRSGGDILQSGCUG
M-phase phosphoprotein 8 (Homo sapiens), sequence (Q99549 whole entry, looked up): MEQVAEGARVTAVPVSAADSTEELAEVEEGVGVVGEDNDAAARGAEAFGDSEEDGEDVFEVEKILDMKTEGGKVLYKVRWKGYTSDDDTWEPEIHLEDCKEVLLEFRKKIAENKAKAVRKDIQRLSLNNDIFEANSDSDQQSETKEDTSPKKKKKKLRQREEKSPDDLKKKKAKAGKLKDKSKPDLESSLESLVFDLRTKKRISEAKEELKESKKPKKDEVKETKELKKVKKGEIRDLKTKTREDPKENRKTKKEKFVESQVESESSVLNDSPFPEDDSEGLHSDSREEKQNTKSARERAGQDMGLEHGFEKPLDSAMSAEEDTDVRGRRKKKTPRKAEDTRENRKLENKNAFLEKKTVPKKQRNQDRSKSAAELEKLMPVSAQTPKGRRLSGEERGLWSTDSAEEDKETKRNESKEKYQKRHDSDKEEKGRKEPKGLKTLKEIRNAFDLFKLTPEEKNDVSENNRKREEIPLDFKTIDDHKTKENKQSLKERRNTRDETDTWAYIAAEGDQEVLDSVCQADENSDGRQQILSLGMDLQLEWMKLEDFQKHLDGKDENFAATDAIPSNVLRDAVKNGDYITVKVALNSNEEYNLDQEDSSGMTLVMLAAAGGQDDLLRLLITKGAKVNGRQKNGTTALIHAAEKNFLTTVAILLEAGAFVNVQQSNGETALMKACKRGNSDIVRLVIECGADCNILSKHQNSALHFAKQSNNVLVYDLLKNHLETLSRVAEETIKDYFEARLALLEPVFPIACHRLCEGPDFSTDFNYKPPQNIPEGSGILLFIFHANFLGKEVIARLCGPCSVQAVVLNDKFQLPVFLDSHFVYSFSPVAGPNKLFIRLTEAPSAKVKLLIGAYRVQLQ
Transient receptor potential cation channel subfamily V member 1 (Homo sapiens), sequence (Q8NER1 whole entry, looked up): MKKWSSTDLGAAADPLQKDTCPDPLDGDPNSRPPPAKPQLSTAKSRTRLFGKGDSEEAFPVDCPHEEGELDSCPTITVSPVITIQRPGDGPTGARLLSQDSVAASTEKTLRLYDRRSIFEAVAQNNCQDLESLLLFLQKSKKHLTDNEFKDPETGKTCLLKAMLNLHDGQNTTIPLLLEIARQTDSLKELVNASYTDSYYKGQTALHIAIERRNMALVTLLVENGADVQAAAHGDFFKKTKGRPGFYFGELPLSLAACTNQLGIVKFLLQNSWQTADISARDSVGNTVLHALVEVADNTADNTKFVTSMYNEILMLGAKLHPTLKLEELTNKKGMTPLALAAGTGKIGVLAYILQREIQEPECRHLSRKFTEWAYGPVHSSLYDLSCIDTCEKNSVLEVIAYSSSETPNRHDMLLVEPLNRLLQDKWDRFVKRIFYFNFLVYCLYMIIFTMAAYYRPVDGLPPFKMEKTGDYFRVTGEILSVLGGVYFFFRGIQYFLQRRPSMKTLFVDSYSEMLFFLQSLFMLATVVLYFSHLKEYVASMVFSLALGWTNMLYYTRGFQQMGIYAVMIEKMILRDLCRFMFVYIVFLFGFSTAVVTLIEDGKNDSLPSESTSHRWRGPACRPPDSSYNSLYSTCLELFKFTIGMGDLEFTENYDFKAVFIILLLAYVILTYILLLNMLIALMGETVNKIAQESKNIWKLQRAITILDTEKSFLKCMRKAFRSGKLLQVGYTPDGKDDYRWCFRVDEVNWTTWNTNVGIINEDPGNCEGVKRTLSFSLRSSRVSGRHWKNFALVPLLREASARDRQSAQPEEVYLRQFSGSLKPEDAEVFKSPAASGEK

On to `Cn1ncc(S(=O)(=O)Cc2ccccc2)c(Br)c1=O`, for which the Potency result in assay [1], in [3], in assay [4], in assay [5], in assay [6] and in [7] was “inactive” each time. For the same molecule, the Potency entry in [8] and in assay [9] was “inactive” throughout. The Potency in assay [2] was 0.947 µM (active).
Consider `CC12C(=O)OC(=O)C1(C)C1CCC2O1` (centres undefined), for which the Potency result in assay [1], in assay [2], in assay [4], in [10], in assay [5] and in assay [6] was “inactive” in each case. Besides, the Potency entry in assay [7] and in assay [15] was “inactive” in each case. Further, the call in assay [11], in [12] and in assay [14] was inactive. The Potency is 2.91 µM (active) in assay [8] and 14.6 µM (active) in assay [9]. For the same molecule, the activation in assay [13] was -0.25% (inactive).
With `CC(C)CC(NP(=O)(O)O[C@@H]1O[C@@H](C)[C@H](O)[C@@H](O)[C@H]1O)C(=O)NC(Cc1c[nH]c2ccccc12)C(=O)O` (some centres undefined), the Potency result in assay [1], in assay [2], in assay [10], in assay [5], in assay [7] and in assay [8] was “inactive” in each case. For the same molecule, the Potency entry in assay [9] and in [16] was “inactive” in each case. Also, the call in assay [11] and in assay [14] was inactive. Further, in [16], the viability change is -0.0491%.
For the molecule `O=C1C(SCCO)=C(SCCO)C(=O)c2ccccc21`, the Potency in [1] was 16.8 µM (active); in assay [2], 26.7 µM (active); in assay [10] it was 10 µM (active); in assay [7] it was 11.2 µM (active); in assay [18], 25.1 µM (active). Further, the Potency entry in assay [4], in assay [5] and in assay [8] was “inactive” each time. The call in assay [11], in assay [12] and in assay [17] was inactive. In addition, the activation in assay [13] was -3.25% (inactive).
On to `O=C(O)CC1CC(c2ccccc2)=NO1` (centres undefined), for which the Potency entry in assay [1], in [2], in assay [4], in assay [10], in [5] and in assay [6] was “inactive” in each case. Besides, the Potency result in assay [7], in assay [8] and in [9] was “inactive” in each case. Further, the outcome in assay [11] and in [14] was inactive.
On to `CCCCN1CCC(n2c(=O)[nH]c3ccccc32)CC1`, for which the Potency result in [1], in assay [2], in [3], in [4], in assay [5] and in assay [7] was “inactive” in each case. For the same molecule, the Potency entry in assay [8], in assay [9], in assay [16], in assay [18] and in [15] was “inactive” throughout. Also, the call in assay [11], in [12], in [17] and in assay [14] was inactive. Besides, the activation in assay [13] is 1% (inactive). Moreover, in [16], the viability change is -4.5%.
For `CC(C)ON([C@@H](C(=O)NO)C(C)C)S(=O)(=O)c1ccc(-c2ccccc2)cc1`, the Potency entry in [1], in assay [2], in assay [3], in [4], in assay [5] and in assay [6] was “inactive” in each case. Besides, the Potency entry in [7] and in [8] was “inactive” throughout. Moreover, the molecule was called inactive in [11] and in assay [14].
